ROMK mod – ROMK potassium channel modulators, primary screen, cell-based, thallium flux, MLSMR library; ATP-sensitive inward rectifier potassium channel 1 (Homo sapiens), P48048; Tet-inducible ROMK, thallium flux fluorescence; actives lie on both sides; B-score at 10 µM; 2% of 130,000 active; AID 1918, 2009;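 active = signal ratio slope over the read window, or its plate-corrected B-score, at least 3 SD from the plate mean, either direction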;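 also: B-score of the F/F0 ratio slope over 7 to 12 s after thallium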
Target sequence (P48048 whole entry, looked up): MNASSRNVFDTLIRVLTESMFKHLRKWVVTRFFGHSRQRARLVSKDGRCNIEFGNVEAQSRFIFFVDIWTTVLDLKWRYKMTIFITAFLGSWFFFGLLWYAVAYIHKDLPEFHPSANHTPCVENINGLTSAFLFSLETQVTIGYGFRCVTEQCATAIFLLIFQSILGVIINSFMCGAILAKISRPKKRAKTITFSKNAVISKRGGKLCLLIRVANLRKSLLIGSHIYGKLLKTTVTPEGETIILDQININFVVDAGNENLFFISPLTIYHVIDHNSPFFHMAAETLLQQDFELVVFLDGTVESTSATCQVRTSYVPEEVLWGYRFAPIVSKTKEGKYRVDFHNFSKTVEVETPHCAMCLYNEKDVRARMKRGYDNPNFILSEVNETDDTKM
Tb hexokinase – Trypanosoma brucei hexokinase 1 inhibitors, primary screen, biochemical, G6PDH-coupled NADH absorbance, MLSCN library; AID 1430, 2008; 0.11% of 220,000 active; recombinant TbHK1, G6PDH-coupled NADH A340; inhibition, % at 10 µM; hexokinase 1 [Trypanosoma brucei];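 active = inhibition of 50% or more in the single-dose primary screen; inactive = inhibition below 50%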
HSV augment – enhancers of HSV replication in host cells, fold increase, host cell viability; HSV replication augmentation in cells; maximum fold increase; 0.005% of 220,000 active; in the data active = maximum fold increase above about 1.5; inconclusive = no clear call, values can overlap the other calls; tested in PC3 cells
INS promoter inh – inhibitors of insulin promoter-driven GFP, primary screen, imaging, TRM-6 cells (human fetal islet line), eGFP reporter, cell count | AID 1273, 2008 | 0.9% of 130,000 active | inhibition, % at 2 µM | reporter expression induced with tamoxifen;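 active = inhibition above the mean plus 3 SD, with well images judged a real hit on visual review, cut at about 60% in these data, passing the limit was not always enough; inconclusive = inhibition over the cutoff but images rejected on review; inactive = inhibition not above the cutoff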
Ins promoter up – insulin promoter activators in MIN6 cells, imaging, high-content screening, mouse beta cells. MIN6 insulin promoter-GFP reporter; active compounds read high. z-score at 5 µM. AID 1625, 2009. 0.3% of 190,000 active;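 active = z-score above 3 at 5 µM with at least 500 cells counted in the well; inconclusive = wells under 500 cells, flagged as cytotoxic or low count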
ROMK hit retest – ROMK channel modulator hit retest, confirmation, cell-based, thallium flux, duplicate, resupplied hits. shares compounds with ROMK mod. fluorescence ratio; active compounds read low. normalized thallium flux (F/F0 slope) at 10 µM. 54% of 3,000 active;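 active = Flux at 10 µM at least 3 SD below or above vehicle control mean in one or both replicates; inconclusive = no clear call, values can overlap the other calls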
* = called active by the depositor. Only a selection was taken, and hits are over-represented in it overall.

For CC(=O)/C=C(\C)Nc1c(C)n(C)n(-c2ccccc2)c1=O the results were ROMK mod 1.8*, Tb hexokinase -8, HSV augment inactive, INS promoter inh -21, Ins promoter up -0.09 and ROMK hit retest inconclusive.
Screening Cc1csc(NC(=O)c2cc(-c3ccccc3)nc3ccccc23)n1 returned Tb hexokinase -11, HSV augment inactive, Ins promoter up 0.17 and ROMK hit retest 0.08.
`COc1cc(C)c(S(=O)(=O)NC2CC(C)(C)NC(C)(C)C2)cc1C` gave ROMK mod -1.8, Tb hexokinase -5, HSV augment inactive, INS promoter inh 32 and Ins promoter up -0.9.
For O=C(NCc1ccccc1)c1onc(CSc2ccccc2)c1C(=O)NCC1CC1 the results were Tb hexokinase -7, HSV augment inactive, Ins promoter up -2.1 and ROMK hit retest 0.073.
Screening CN(C)/C=N/c1c(C#N)cnn1-c1ncnc2sc(-c3ccccc3)cc12 returned Tb hexokinase -34, HSV augment inactive, Ins promoter up -0.74 and ROMK hit retest 0.063*.
COC(=O)[C@@H](NC(=O)Nc1ccc(OC)cc1)C(C)C was read as Tb hexokinase -1, HSV augment inactive, INS promoter inh 4 and Ins promoter up 0.42.
`Cn1c(=O)c2cc3ccccc3nc2n(C)c1=O` gave ROMK mod -5.1*, Tb hexokinase -10, HSV augment inactive, Ins promoter up 1.5 and ROMK hit retest inconclusive.
`COc1ccc([N+](=O)[O-])cc1NC(=O)COC(C)=O` gave ROMK mod 1.3, Tb hexokinase -13, HSV augment inactive, INS promoter inh inconclusive and Ins promoter up 1.7.
Screening CCN1/C(=C\c2ccc3cc(C)ccc3[n+]2CC)Sc2cc(C)c(C)cc21 returned ROMK mod -5*, Tb hexokinase 4, INS promoter inh -413, Ins promoter up inconclusive and ROMK hit retest 0.047*.
Screening Cc1cc2c3c(c1)C(C)CC(C)(C)N3C(=O)C2=O (stereo not given) returned ROMK mod 3.1*, Tb hexokinase 3, HSV augment inactive, INS promoter inh 17, Ins promoter up 0.5 and ROMK hit retest inconclusive.
For O=C(NCc1ccccc1)c1ccc(Br)cc1 the results were ROMK mod -4.5*, Tb hexokinase -4, HSV augment inactive, Ins promoter up -0.17 and ROMK hit retest inconclusive.
`COc1ccc(NC(=O)CN2CCN(CC(=O)Nc3ccccc3Cl)CC2)cc1Cl` gave ROMK mod -0.32, Tb hexokinase -8, HSV augment inactive, INS promoter inh -57 and Ins promoter up -0.01.
For C=CCOc1ccc(C2NC(=S)NC3=C2CCc2ccccc23)cc1 (stereo not given) the results were Tb hexokinase -12, HSV augment inactive and Ins promoter up -0.24.
COc1ccc(S(=O)(=O)Nc2ccccc2C(N)=O)cc1OC was read as ROMK mod 1.5, Tb hexokinase -5, HSV augment inactive, INS promoter inh 27 and Ins promoter up 0.03.
`COc1ccc(/C=C2/SC(c3ccc(C)cc3)=NC2=O)cc1OC` gave ROMK mod -3.2*, Tb hexokinase -14, HSV augment inactive, Ins promoter up 0.04 and ROMK hit retest 0.053*.
`O=C(C1CCN(Cc2nc(Cc3cccc(F)c3)no2)CC1)N1CCOCC1` gave ROMK mod 0.29, Tb hexokinase -2, HSV augment inactive and Ins promoter up -0.26.
Screening O=C(/C(=N\Nc1ccccc1)Sc1nnnn1-c1ccccc1)c1ccccc1 returned ROMK mod 1.3, Tb hexokinase -7, HSV augment inactive, INS promoter inh 27 and Ins promoter up -0.65.
Screening CCC(NC(=O)c1ccc(C#CC2(O)CCCCC2)cc1)C(=O)O (stereo not given) returned ROMK mod 0.64, Tb hexokinase 0, HSV augment inactive and Ins promoter up 0.18.
Screening O=C(Nc1cccnc1)c1ccc(Cl)c(S(=O)(=O)N2CCCCCC2)c1 returned Tb hexokinase 3, HSV augment inactive, INS promoter inh 3, Ins promoter up 0.13 and ROMK hit retest inconclusive.
Screening O=S(=O)(c1ccc(Cl)cc1)N1CCC(N2CCOCC2)CC1 returned ROMK mod -0.031, Tb hexokinase -4, HSV augment inactive and Ins promoter up 0.94.
`CCc1ccc(NC(=O)c2ccc3c(=O)n4c(nc3c2)CCCCC4)cc1` gave Tb hexokinase -9, HSV augment inactive and Ins promoter up -0.65.
Cc1c(N=Cc2cc(Br)cc(Br)c2O)cccc1C(=O)O was read as ROMK mod 3.4*, Tb hexokinase 38, HSV augment inconclusive, INS promoter inh 23, Ins promoter up 0.36 and ROMK hit retest 0.1*.
For O=c1[nH]c(Nc2ccccn2)cc2ccccc12 the results were HSV augment inactive.
`CCn1ncc(Br)c1C(=O)Nc1ccn(C23CC4CC(CC(C4)C2)C3)n1` gave Tb hexokinase 15, HSV augment inactive, INS promoter inh 19 and Ins promoter up -0.56.
`CCCCNC(=O)C1(NC(=O)Nc2ccc(C)cc2)CCCCC1` gave ROMK mod 0.61, Tb hexokinase 3, HSV augment inactive and Ins promoter up 1.
CC(CN1CCNCC1)(NS(=O)(=O)c1ccccc1)c1ccccc1 (stereo not given) was read as ROMK mod -4.5*, Tb hexokinase -15, HSV augment inactive, INS promoter inh 7, Ins promoter up -1.6 and ROMK hit retest 0.062*.
`O=C(CCCC(=O)N1CCN(c2ccc([N+](=O)[O-])cc2)CC1)c1ccccc1` gave ROMK mod -3.2*, Tb hexokinase 24, HSV augment inactive, INS promoter inh 28, Ins promoter up 0.12 and ROMK hit retest 0.058*.
CCOc1ccc(/C=C/C(=O)c2c(O)c3ccccc3oc2=O)cc1 was read as Tb hexokinase -19, INS promoter inh 43 and ROMK hit retest 0.063*.
`NC(=O)c1cc(-c2ccccc2)nc(Oc2ccccc2)n1` gave ROMK mod -3.6*, Tb hexokinase 3, HSV augment inactive, INS promoter inh -100, Ins promoter up -0.16 and ROMK hit retest 0.077.
O=C(CCN1CCN(c2ccccc2)CC1)N/N=C/c1ccccc1O was read as ROMK mod -0.76, Tb hexokinase -8, HSV augment inactive and Ins promoter up -1.4.
Screening O=C1c2ccccc2C(=O)N1CC(O)COCc1ccccc1 (stereo not given) returned ROMK mod -0.063, Tb hexokinase 0, HSV augment inactive, INS promoter inh 8 and Ins promoter up -0.07.
O=C(NNc1cc(N2CCOCC2)nc(N2CCOCC2)n1)C12CC3CC(CC(C3)C1)C2 was read as ROMK mod -0.023, Tb hexokinase -1, HSV augment inactive, INS promoter inh -15 and Ins promoter up -0.76.

Assay outcomes: PubChem, several laboratories
